The whole screen tested about 420,000 compounds, of which about 64,000 (15%) were called active. Roughly 27% stayed inconclusive and do not appear here. Only a sample is shown. A number with no mark means an inactive call. Calls come from the whole dose curve; as a rule, active = well fitted inhibition curve with a large enough effect; inconclusive = small, poorly fitted or top-dose-only effect; inactive = flat fitted curve, though single readings scatter.
assay: qHTS for Inhibitors of human tyrosyl-DNA phosphodiesterase 1 (TDP1): qHTS in cells in absence of CPT; details: DT40 Tdp1-/- hTDP1 cells, no CPT, ATP luminescence, 48 h; activity change, negative = growth inhibition: at 46.2 µM (top of the series); note: nearly all actives have a fitted effect of over 55% in size
In short: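 Luminescent ATP content (CellTiter-Glo) served as the growth readout. Knockout chicken DT40 cells expressing human TDP1 were exposed to compounds without camptothecin for a minimum 48 hr at 37 °C.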
% is set by controls: 0 for no effect and ±100 for the full control effect; potency is the fitted concentration of half-maximal effect.

SMILES | activity change, negative = growth inhibition | Potency
COc1nc(OC)nc(N(C)CCO)n1 | -10.8% | –
COc1ccc(NC(=O)CSc2nc3ccccc3c(=O)n2C)cc1 | – | 10.3 µM (active)
CN(C(=O)CSc1nnc(-c2c[nH]c3ccccc23)o1)C1CCS(=O)(=O)C1 (stereo not drawn) | -10.9% | –
Cc1ccc(-n2c(C)cc(/C=N/Nc3ccc([N+](=O)[O-])cn3)c2C)c(C)c1 | – | 23.1 µM (active)
CCc1ccccc1NC(=O)CN1CCN(C(=O)c2cc(C3CC3)nn2-c2ccccc2)CC1 | – | 23.1 µM (active)
COc1ccc(C(=O)NC(=O)CSc2nnc(-c3ccco3)n2-c2ccccc2)cc1 | -8.95% | –
COC(=O)CSc1nccc(-c2cccs2)n1 | -0.533% | –
O=C1CCC(=O)N1CCOP1(=O)COc2ccccc2OC1 | -3.6% | –
O=C(Nc1ccc2oc(-c3ccc4ccccc4c3)nc2c1)c1cccs1 | – | 23.1 µM (active)
Cc1ccc(N2CCN(c3ccc(C)cc3)C2c2ccccn2)cc1 | -26% | –
COc1ccc(Cc2nnc(SCC(=O)Nc3ccc(C)c(C)c3)o2)cc1OC | -26.6% | –
CCOc1ccc(NC(=O)C(CC(C)C)N2Cc3ccccc3C2=O)cc1 (stereo not drawn) | -20.1% | –
Cc1ccccc1CSc1nc(-c2ccccc2)nc2c1Cc1c(CO)cnc(C)c1O2 | -18.4% | –
Cc1nnsc1C(=O)N/N=C/c1ccccc1Cl | -7.21% | –
Cc1nc2nc[nH]n2c(=O)c1C/C=C/c1ccccc1 | -2.31% | –
COc1ccc(C(=O)Nc2ccc(CN3CCOCC3)cc2)cc1 | -13.6% | –
COc1ccc(S(=O)(=O)N2CCN(CC(=O)N3c4ccccc4CC3C)CC2)cc1OC (stereo not drawn) | -5.83% | –
Cc1ccc(CNC(=O)Cn2cnc(S(=O)(=O)N3CCCCC3)c2)o1 | -18.7% | –
NC(=O)CSc1oc(-c2cccs2)nc1S(=O)(=O)c1ccccc1 | -1.42% | –
CCOc1ccc(Nc2ncnc3scc(-c4ccc(OC)cc4)c23)cc1 | – | 18.4 µM (active)
O=C(Nc1nc(-c2ccc3c(c2)OCO3)cs1)c1ccncc1 | – | 13 µM (active)
CCOc1cc(N2CCOCC2)c(OCC)cc1NC(=O)c1cc(C)nc2ccccc12 | – | 14.6 µM (active)
COc1ccc(N(C(=O)c2snc(C(N)=O)c2N)C(C(=O)NC2CCCC2)c2ccco2)cc1OC (stereo not drawn) | -1.62% | –
CCC(C)NC(=O)Cn1c(=O)n(-c2ccc(Cl)cc2)c(=O)c2c3c(sc21)CCCC3 (stereo not drawn) | -29% | –
CNC(=O)c1csc(-c2ccccc2)n1 | 10.5% | –
O=C(N/N=C/c1c(Cl)[nH]c2ccccc12)c1sc2ccccc2c1Cl | – | 13 µM (active)

SMILES | activity change, negative = growth inhibition | Potency
COC(=O)[C@@H]1CC2=CC(=O)CC[C@]2(C)[C@@]23O[C@@H]2C[C@@]2(C)[C@@H](CC[C@@]24CCC(=O)O4)[C@H]13 | -25.3% | –
N#Cc1nc(/C=C/c2ccc(F)cc2)oc1NCc1ccc(F)cc1 | -24.3% | –
Cc1cn([C@H]2C[C@H](O)[C@@H](CNC(=O)[C@H](N)Cc3cccnc3)O2)c(=O)[nH]c1=O | 2.17% | –
Cc1ccc(S(=O)(=O)N(C)C)cc1NC(=O)COC(=O)C1COc2ccccc2O1 (stereo not drawn) | 0.485% | –
O=C(Nc1ccc(S(=O)(=O)NCC2CCCO2)cc1)c1ccc(F)cc1 (stereo not drawn) | – | 16.4 µM (active)
CCCCNC(=O)N1CCN(S(C)(=O)=O)CC1 | -8.63% | –
O=S(=O)(c1cccc(C(F)(F)F)c1)N1CCN(c2nc(-c3cccs3)nc3ccccc23)CC1 | 3.79% | –
Cc1nn(-c2ccccc2)c2sc(C(=O)N(Cc3ccco3)C(C)C(=O)NC(C)(C)C)cc12 (stereo not drawn) | – | 14.6 µM (active)
Cc1cc(C(=O)OC(C)C(=O)NC2CCCCC2C)c(C)o1 (stereo not drawn) | -4.96% | –
Cc1ccc2c(=O)cc(C(=O)NCCc3ccc(S(N)(=O)=O)cc3)oc2c1C | -26.4% | –
Cc1cc(Cl)c(S(=O)(=O)NCCC(=O)O)cc1OCC(N)=O | -5.51% | –
C=CCOC(=O)C1=C[C@H](c2ccc(Br)cc2)C[C@H](OCCCCO)O1 | -17.2% | –
CSc1nsc(SC)c1NC(=O)OC1CCCCC1 | -24.9% | –
CCC(=O)Nc1ccc(C)cc1-c1nc2ccccc2n(Cc2ccccc2)c1=O | -15.3% | –
CC(=O)Nc1ccc(OCC(O)CN2CCN(c3ccccc3Cl)CC2)cc1 (stereo not drawn) | -24.4% | –
CO/N=C(\C(=O)N[C@@H]1C(=O)N2C(C(=O)O)=CCS[C@H]12)c1csc(N)n1 | -2.2% | –
CCOc1ccc(NC(=O)C2CCCN(C(=O)Nc3ccccc3)C2)cc1 (stereo not drawn) | -0.394% | –
O=C1CN(C(=O)CN2C(=O)NC3(CCCCC3)C2=O)c2ccccc2N1 | -1.46% | –
COc1ccc(OC)c(NC(=O)c2cc(-c3cc(F)ccc3OCC3CCCO3)n[nH]2)c1 (stereo not drawn) | – | 9.2 µM (active)
COc1ccc(Cl)cc1NC(=O)c1oc(C)nc1C | -4.86% | –
Cc1nc2ccc(C(=O)N3CCSCC3)cc2s1 | -8.92% | –
CCOc1ccc(CCNC(=O)COC(=O)c2ccc(F)c(S(=O)(=O)N3CCOCC3)c2)cc1OCC | -6.84% | –
COc1ccc(OCCCON2C(=O)c3ccccc3C2=O)cc1 | -0.348% | –
COc1cccc(NC(=O)CSc2nnc(Cc3ccc(OC)c(OC)c3)o2)c1 | -0.112% | –
O=C(NCCCCO)C(F)(F)C(F)(F)C(F)(F)C(=O)NCCCCO | 4.75% | –
O=S(=O)(NCc1ccccn1)c1ccc(F)cc1 | -2.5% | –

SMILES | activity change, negative = growth inhibition | Potency
CCOc1ccc(N(CC(=O)Nc2cccc(OC)c2)S(C)(=O)=O)cc1 | 9.81% | –
CC(=O)c1cc(CN2CCC(n3nccc3NC(=O)c3ccccc3Cl)CC2)cs1 | -16.4% | –
CCOC(=O)N1CCN(C(=O)c2nn(-c3ccc(C)cc3)c(=O)c3c2c2ccccc2n3C)CC1 | – | 18.4 µM (active)
CCc1ccc(NS(=O)(=O)c2ccc3[nH]cc(C(=O)NCCc4cccc(C)c4)c(=O)c3c2)cc1 | -25% | –
COc1cccc(-c2nc(Nc3ccncc3)c3ccccc3n2)c1 | – | 10.3 µM (active)
O=C(CN1C(=O)CSc2ncccc21)N1CCOCC1 | 0.179% | –
O=C(COCc1cc(-c2ccc3c(c2)OCO3)on1)N1CCN(c2cccc(Cl)c2)CC1 | -1.5% | –
Cn1nc(C(C)(C)C)c(NC(=O)c2sccc2Cl)c1C(C)(C)C | -23.7% | –
COc1ccc2[nH]c(=O)c(CN(Cc3cccnc3)S(=O)(=O)c3ccccc3F)cc2c1 | – | 18.4 µM (active)
O=C(c1ccco1)N1CCN(C(=O)C2CC(c3ccc(F)cc3)=NO2)CC1 (stereo not drawn) | 8.49% | –
CCOC(=O)c1cc(C(C)C)sc1NC(=O)COC(=O)c1nccnc1N | -25.3% | –
CSc1nnc2c(n1)OC(c1cn(C)c3ccccc13)N(C(C)=O)c1ccccc1-2 (stereo not drawn) | -3.8% | –
CCCc1c2oc(C(=O)O)cc(=O)c2cc2c(=O)cc(C(=O)O)n(CC)c12 | -4.78% | –
COc1ccc(C2CC(=O)n3c(nc4ccccc43)S2)cc1OC (stereo not drawn) | -19.5% | –
CCOc1ccc(C(=O)NCC(=O)N2CCCCCCC2)cc1OCC | 0.068% | –
O=c1[nH]n2c(-c3ccccc3)nc(O)c2c2ccccc12 | -0.971% | –
Cc1cnc(NC(=O)c2ccc(Cl)nc2)s1 | -9.74% | –
CN(Cc1nc(-c2cnccn2)no1)Cc1n[nH]c2c1CCCCC2 | 0.716% | –
O=C(c1ccc2c(c1)N(Cc1ccc(F)cc1)C(=O)c1ccccc1S2(=O)=O)N1CCN(c2ccccn2)CC1 | – | 18.4 µM (active)
COc1ccccc1-c1nc(NCCNC(C)=O)c2ccccc2n1 | 15.7% | –
CCOc1ccc(N(CC(=O)NC2CCCCCC2)S(=O)(=O)c2c(C)[nH]c(=O)[nH]c2=O)cc1 | 10.1% | –
O=C(Nc1ccccc1)c1ccc2nsnc2c1 | -22.4% | –
CCC(=O)Nc1ccc(C(=O)N2CCN(C(=O)c3ccco3)CC2)cc1 | -8.96% | –
O=C(NC(=S)NC1CCS(=O)(=O)C1)c1cccc([N+](=O)[O-])c1 (stereo not drawn) | 41.6% | –
COc1ncc2nc(-c3ccc(Cl)cc3)c(=O)n(-c3ccccc3)c2n1 | -8.91% | –
CC(C)[C@H](NC(=O)Nc1ccc(S(N)(=O)=O)cc1)C(=O)O | -3.42% | –

SMILES | activity change, negative = growth inhibition | Potency
CCc1nnc(NC(=O)CSc2nc3c(c(=O)n2-c2ccccc2OC)SCC3)s1 | -17.8% | –
COc1cc(OC)cc(-c2nc(=S)n3ccsc3n2)c1 | -0.435% | –
CCOc1ccc(C(=O)Nc2ccc3nc4c(c(Nc5ccccc5OC)c3c2)CCCC4)cc1 | – | 4.61 µM (active)
CCOc1ccccc1Nc1ccc(C(=O)O)cc1[N+](=O)[O-] | 8.42% | –
Cc1ccc2nc(COc3cccc(NC(=O)Nc4ccc(C)c(Cl)c4)c3)cc(=O)n2c1 | -20.4% | –
CCSc1nc2sc3c(c2c(=O)n1-c1ccc(C)cc1)CCN(C)C3 | – | 7.31 µM (active)
O=C(NCc1ccccc1)[C@@H]1CSC2c3ccccc3C(=O)N21 (stereo partly drawn) | 1.51% | –
CCN(CC)CCCSc1nc2ccccc2s1 | -17.6% | –
CC(=O)c1ccccc1NC(=O)C1CC(=O)N(c2ccc3c(c2)OCCO3)C1 (stereo not drawn) | -13.3% | –
COc1ccc(Cn2c(-c3ccc(Cl)cc3)c[n+]3ccccc23)cc1 | – | 1.16 µM (active)
COc1cccc(CNC(=O)CSc2c3c(nc4cc(Cl)ccc24)CCCC3)c1 | – | 14.6 µM (active)
COc1ccccc1C(=O)NC(=O)COC(=O)C1CC1 | -0.675% | –
CCOC(=O)c1cc2c(=O)n3ccccc3nc2n(CC(C)C)c1=NC(=O)c1c(-c2c(F)cccc2Cl)noc1C | – | 5.8 µM (active)
CCCN(C(=O)CSc1nnnn1C)c1c(N)n(Cc2ccccc2)c(=O)[nH]c1=O | -8.42% | –
O=S(=O)(NCCc1ccncc1)c1ccccc1 | -0.539% | –
O=C(NC(=S)Nc1ccccc1C(=O)O)c1ccc(-c2ccc(Br)cc2)o1 | -10.9% | –
Cc1nc(C(F)(F)F)ccc1C(=O)N1CCC1(C)C(=O)NS(=O)(=O)c1ccc(F)cc1F (stereo not drawn) | 11.3% | –
Cc1ccc(S(=O)(=O)N2CCN(C(=O)COC(=O)CNC(=O)c3ccc(C(C)(C)C)cc3)CC2)c(C)c1 | 6.77% | –
Nc1nonc1-n1nnc(C(=O)N/N=C\c2ccncc2)c1CN1CCCCC1 | -5.18% | –
CCC(CC)C(=O)Nc1c2c(nn1-c1ccc(C)cc1)CS(=O)(=O)C2 | -10.3% | –
CC1=C(C(=O)N2CCOCC2)CC(CC(=O)NCc2ccco2)C(=O)N1Cc1ccc(F)cc1 (stereo not drawn) | -16.3% | –
Cc1cc(F)ccc1NC(=S)NCCc1ccccc1 | -10.9% | –
O=c1[nH]c2c(c(=O)n1Cc1ccccc1)CCC2 | -29.1% | –
COc1ccc(CCNc2ncnc3onc(-c4ccc(Cl)cc4)c23)c(OC)c1 | – | 14.6 µM (active)
C/C(=N\NC(=O)C1(C)CC1(Br)Br)c1ccc(C)cc1C (stereo not drawn) | -28.5% | –

Reference: PubChem BioAssay AID686978 (National Center for Advancing Translational Sciences (NCATS), 2013)
